Screens: PubChem, National Center for Advancing Translational Sciences (NCATS)
IL1B secr inh – qHTS for Inhibitors of Inflammasome Signaling: IL-1-beta AlphaLISA Primary Screen; THP-1 LPS/ATP IL-1B secretion, AlphaLISA, 16 h; hits give low values; activity change, % at 57.5 µM; 360,000 tested, 4.7% active; AID 743279, 2014; in the data active means activity change below about -50%; inconclusive means mostly about -30% to -49%
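THP-1 cells pretreated 1 hr with compounds (up to 57.5 uM final), then stimulated with LPS (250 ng/mL final) plus ATP (1.25 mM final); secreted IL-1B measured by AlphaLISA after 16 hr, decreased signal indicating inhibition.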
a7 integrin act – qHTS for Activators of Integrin-Mediated Alleviation for Muscular Dystrophy; alpha7betagal myoblasts, beta-gal FDG fluorescence, 48 h; Potency, µM (highest dose often 38.3 µM), usual class: activators; 350,000 tested, 0.064% active; further: nearly all actives have a fitted effect of over 60% in size
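alpha7betagal+/- myoblasts (passage 13, 250/well) treated 48 h at 37C with compounds at 1:260 dilution of DMSO stock. Lysed, then beta-galactosidase activity read as FDG fluorescence (ex 480/em 540) after 30 min, with pre-read for autofluorescence.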
D3 antag – qHTS of D3 Dopamine Receptor Antagonist: qHTS. D3R cells, DiscoveRx beta-arrestin luminescence, antagonist mode; hits give low values. max response, negative = inhibition, %. 360,000 tested, 2.5% active; in the data active means max response below about -50%; inconclusive means no clear call, values can overlap the other calls
Target sequence (P35462 whole entry, looked up): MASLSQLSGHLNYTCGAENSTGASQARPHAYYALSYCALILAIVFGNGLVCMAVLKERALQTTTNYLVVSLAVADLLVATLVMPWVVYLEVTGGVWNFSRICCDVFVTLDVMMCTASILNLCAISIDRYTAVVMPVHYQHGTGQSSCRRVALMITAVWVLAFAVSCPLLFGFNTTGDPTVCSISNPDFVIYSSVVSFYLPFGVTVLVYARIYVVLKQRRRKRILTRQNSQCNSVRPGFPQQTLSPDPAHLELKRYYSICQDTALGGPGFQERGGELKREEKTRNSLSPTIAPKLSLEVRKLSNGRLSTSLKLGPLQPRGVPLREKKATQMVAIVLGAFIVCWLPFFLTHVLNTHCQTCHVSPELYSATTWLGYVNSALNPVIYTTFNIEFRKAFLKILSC
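Cells plated overnight at 1500 cells/well, then exposed to library compounds with dopamine controls for 90 minutes at 37 degrees C. DiscoveRx reagent added for 30–60 minutes at room temperature; luminescence read, quantitative HTS format.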
ATXN2 expr inh – Primary qHTS for Inhibitors of ATXN expression; HEK-293 ATXN2-luciferase reporter, luminescence, 24 h; Potency, µM (highest dose often 57 µM), usual class: inhibitors; 360,000 tested, 0.72% active; AID 1745845, 2022; further: nearly all actives have a fitted effect of over 55% in size
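qHTS (up to 57 uM final) was run with 24 h compound exposure of reporter cells at 37 °C. Each well was multiplexed: SteadyGlo luminescence measured ATXN2-luciferase expression after a fluorogenic Gly-Phe-AFC viability readout (25 uM final).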
DRD3 agonist – qHTS of D3 Dopamine Receptor Agonist: qHTS. D3R DiscoveRx beta-arrestin cells, luminescence, 90 min. max activation, %. 410,000 tested, 0.58% active. AID 652048, 2013; in the data active means max activation above about 30%
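Cells at 1500/well, incubated overnight, then treated with pinned compounds (dopamine as control) for 90 min at 37 degrees C. DiscoveRx reagent added for 30 - 60 minutes at room temperature; luminescence read.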
S2 tox – Viability Counterscreen for Primary qHTS for Inhibitors of ATXN expression. 400,000 tested, 0.49% active. S2 cells (HEK-293 line with an ATXN2-luciferase reporter) viability, CellTiter-Fluor protease fluorescence, 24 h. Potency, µM (titrated, usually from 56.7 µM), usual class: cytotoxic; further: nearly all actives have a fitted effect of over 40% in size
A number is an active result; - = inactive; ? = inconclusive; . = not tested or not shown; ! = not confirmed by another sample; [ ] = another dose, or the depositor's remark. Compounds with a hit are over-represented: about 7% of the library has one in this group of screens. Unless noted, the call rests on the fitted dose curve; in most records, active means well fitted curve in the direction sought with a large enough effect; inconclusive means small, poorly fitted or top-dose-only effect, or another doubt; inactive means no such curve, though single readings can be large; an effect the other way counts as inactive or inconclusive.

SMILES	IL1B secr inh	a7 integrin act	D3 antag	ATXN2 expr inh	DRD3 agonist	S2 tox
Cc1cc(Cl)ccc1NC(=O)C1CCCN1S(=O)(=O)c1ccc2c(c1)CCCC(=O)N2 (centres undefined)	.	.	.	-	-	-
O=[N+]([O-])c1ccc(CSc2ncnc3ccccc23)cc1	-72.9	-	?	-	-	.
COc1ccc(/C=C2/CSC/C(=C/c3ccc(OC)c(OC)c3)C2=O)cc1OC	-116.8	-	-50.2	5.62µM	-	3.98µM
O=C(Nc1ccccc1)Nc1cccc(C(F)(F)F)c1	-	-	-	-	-	-
Cc1cc([N+](=O)[O-])ccc1-c1ccc(/C=N/NC(=O)c2ccc(Br)o2)o1	?	-	-53.8	?	-	?
N/N=C/C(=N\Nc1ccc(Cl)cc1)C(=O)c1ccncc1	-51	-	-	-	-	-
O=C(Nc1ccc(N2CCCC2)c(Cl)c1)c1ccc2c(c1)OCCO2	-64	-	-	-	-	-
Cc1ccc(F)cc1C(=O)N1CCOCC1c1cc(C(=O)Nc2ccccc2)no1 (centres undefined)	-	.	-	-	-	-
S=c1[nH]c2ccc(Cl)cc2s1	-	-	-	.	-	-
C=C1C(=O)O[C@@H]2[C@H]3O[C@]3(C)CC/C=C(\C)CC[C@@H]12	-110	.	?	-	-	-
CCOC(=O)c1sc(NC(=O)c2cccs2)cc1C	?	-	-	-	-	-
N#Cc1nc(-c2ccc(COc3ccc(Cl)cc3)o2)oc1N1CCC(C(N)=O)CC1	.	.	.	20µM	-	?
Cc1sc(NC(=O)C2CSC3(C)CCC(=O)N23)nc1-c1ccccc1 (centres undefined)	-77.6	-	-	-	-	-
NC(=O)CC(NC(=O)Cc1cccc2ccccc12)c1ccc(N2CCc3ccccc3C2)c([N+](=O)[O-])c1 (centres undefined)	?	-	-	?	-	35µM
O=C1CC(c2ccco2)CC(O)=C1C=Nc1ccccc1-c1ccccc1 (centres undefined)	-	-	-105	-	-	-
Cc1ccc(Cl)c(NC(=O)COC(=O)c2nn(C)c(=O)c3ccccc23)c1Cl	-	-	-	.	-	?
COc1ccc(NC(=S)N(CCCN2CCC(C)CC2)Cc2cccs2)cc1Cl	?	-	-79.8	-	-	?
Fc1ccccc1CNCCC(Cc1ccccc1)c1ccc2c(c1)OCO2 (centres undefined)	-98	-	-	-	-	?
O=C1CC(c2ccccc2)Cc2[nH]c(=O)c(C(=O)Nc3ccc(OC(F)(F)F)cc3)cc21 (centres undefined)	.	.	.	-	-	25.1µM
CCC(=O)c1cccc(-c2ccccc2)c1CC	-69.2	-	-	-	-	-
CCOc1ccc(CCNC(=O)c2c(C)nn(-c3ccccc3)c2Cl)cc1OCC	-	-	-	-	-	-
Cc1cccc(Nc2nc(N)nc(CCl)n2)c1C	.	-	-	1µM	-	?
C(=C\c1ccccc1)/CN1CCN(C(c2ccnc3ccccc23)c2nnnn2-c2ccc3c(c2)OCCO3)CC1 (centres undefined)	-	.	-	-	-	?
O=C(c1ccccc1)n1nc(-c2ccccc2)nc1NCc1ccc(F)cc1	.	.	.	-	-	-
CCC1CCCCN1CCCNC(=O)c1csc2c1CCCCC2 (centres undefined)	-	-	-	.	-	-
SMILES	IL1B secr inh	a7 integrin act	D3 antag	ATXN2 expr inh	DRD3 agonist	S2 tox
C#CCOCCOCCOCCNc1nc(N2CCN(C(=O)CCCCCCCCCCNC(=O)[C@H](CCCCN)n3cc(CCCC(=O)O)nn3)CC2)nc(N2CCN(C(=O)CCCCCCCCCCNC(=O)[C@@H]([C@H](C)O)n3cc(C)nn3)CC2)n1	-	-	-	-	-	-
C#CCOCCOCCOCCNc1nc(N2CCN(C(=O)CCCCCCCCCCNC(=O)[C@H]([C@@H](C)CC)n3cc(CCCCCN)nn3)CC2)nc(N2CCN(C(=O)CCCCCCCCCCNC(=O)[C@H](CO)n3cc(CCCCCN)nn3)CC2)n1	-83	-	-	?	-	22µM
COc1cc(/C=C2/C(=O)c3cccc([N+](=O)[O-])c3C2=O)c(Br)cc1O	-	-	-	22µM	-	.
CCOC(=O)C1(C)NC(c2ccc(OC)cc2OC)C2C(=O)N(CC)C(=O)C21 (centres undefined)	-	-	-	-	-	-
CCOC(=O)c1c(NC(=O)CN2CCCCC2)sc2c1CCN(C(=O)OCC)C2	-86	-	-	-	-	?
COc1ccc(-n2c(C(C)n3nc(C)c([N+](=O)[O-])c3C)n[nH]c2=S)cc1 (centres undefined)	-	-	-	-	-	-
O=C(c1cc2ccccc2o1)N1CCN=C1SCc1cccnc1	-58	-	-	-	-	-
CN(C)c1ccc(C(C(=O)NCC2CCCO2)N(C(=O)c2snc(C(N)=O)c2N)c2ccccc2)cc1 (centres undefined)	-	-	-	-	-	?
c1cncc(-c2nc(NCC3COc4ccccc4O3)c3ccccc3n2)c1 (centres undefined)	-78	-	-	?	-	-
O=C(NCc1ccc2c(c1)OCO2)c1nc(S(=O)(=O)Cc2ccccc2F)ncc1Cl	-99.5	-	-91.5	.	-	.
CCc1ccc(CNC(=O)c2cccc(-n3c(C)nc4cccnc43)c2)cc1	.	.	.	.	-	.
Cc1cc(C)c(Cn2cnc(-c3ccc([N+](=O)[O-])cc3)c2)c(C)c1	-63.7	-	-	-	-	-
Cc1cc(C)n(CC(=O)c2ccc(Br)cc2)c(=O)c1C#N	-	-[7.66 µM]	-	-	-	-
CC1CS(=O)(=O)CCN1N=Cc1ccc([N+](=O)[O-])o1 (centres undefined)	-	.	-	-	-	?
CC1CC(C)(C)NC(=S)N1CCCC(=O)Nc1ccc(Br)cc1 (centres undefined)	-78	-	-	-	-	-
COc1ccc(N=C2SC(CC(=O)Nc3ccccc3)C(=O)N2CCc2ccccn2)cc1 (centres undefined)	-	-	-	-	-	?
Cc1occc1C(=O)N/N=C/c1sc(N2CCOCC2)nc1-c1ccccc1	-	?	-54.4	-	-	-
O=C1NC[C@H](Cc2ccc(O)cc2)N(C[C@@H]2CCCN2C[C@H](Cc2ccccc2)N2C[C@H](Cc3ccc(O)cc3)N(CC3CCCCCC3)C(=O)C2=O)C1=O	-56	.	-	-	-	-
CC(=O)NCCC(Cc1ccccc1)c1ccco1 (centres undefined)	-	-	-	-	-	-
COc1ccc(-c2nc3sc(CCNC(=O)C(=O)Nc4ccc(OC)c(OC)c4)c(C)n3n2)cc1	.	.	.	.	-	.
O=C(CCNC(=O)c1ccc(Cl)cc1)Nc1ccc(F)cc1F	-	-	-	-	-	-
CCCCN=C(Nc1ccc(Cl)cc1)c1cccnc1	-	-	-64	.	-	.
Cc1cc(C)c(NC(=O)Cn2c(=O)n(CCC(=O)N3CCc4ccccc4C3)c(=O)c3ccccc32)c(C)c1	.	.	.	-	-	?
CC(Nc1nc(-c2cccnc2)nc2ccccc12)c1ccc(F)cc1 (centres undefined)	-68	-	-	?	-	-
CCCCNS(=O)(=O)c1ccc2nc(-c3cccnc3)cc(C(=O)NC(C)CC)c2c1 (centres undefined)	-	-	-	?	-	?
